Hits are enriched below; roughly 0.37% of the tested compounds scored in any of these assays.
Rab7 wt modul – modulators of GTP binding to Rab7, primary screen, biochemical, wildtype, multiplex bead flow cytometry; GTP binding activity (percent of control), % at 10 µM; Rab7 GTPase wild type (dog), Bodipy-FL-GTP binding; actives 0.055% (n = 190,000); AID 758, 2007; GST-Rab7 beads, fluorescent GTP binding; actives lie on both sides; untreated = 100%, excess cold GTP = 0%;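 active means fluorescent GTP binding to Rab7 beads changed by at least 20 points from the 100% baseline, either direction, mostly lower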;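 further: median green fluorescence of bound Bodipy-FL-GTP per Rab7 bead population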
Rac1 wt modul – wildtype Rac1 GTP binding modulators, primary screen, biochemical, GST-Rac1 beads, flow cytometry, multiplex; GTP binding activity (% of control), % at 10 µM; Ras-related C3 botulinum toxin substrate 1 (Homo sapiens), P63000; AID 757, 2007; actives 0.27% (n = 190,000); fluorescent GTP binding; actives lie on both sides; 0 = cold GTP competed, 100 = untreated;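 active means GTP binding activity at least 20 points away from the 100% control level, either lower or higher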
Rab2A wt mod – modulators of GTP binding to Rab2A wildtype, primary screen, biochemical, dog, bead-based flow cytometry, multiplex; Ras-related protein Rab-2A (Canis lupus familiaris), P61105; GST-Rab2 wt beads, Bodipy-GTP binding; GTP binding activity, % at 10 µM; actives 0.19% (n = 190,000);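 active means GTP binding activity at least 20 points away from 100%, either lowered or raised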;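 further: 0% = beads with excess unlabeled GTP and 100% = no-compound control corrected for plate trend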
Rac1 act GTP bind – GTP binding modulators of activated mutant Rac1, primary screen, biochemical, bead-based flow cytometry, multiplex, fluorescent GTP; percent activity (GTP binding), % at 10 µM; Ras-related C3 botulinum toxin substrate 1 (Homo sapiens), P63000; GST-Rac1 activated beads; actives lie on both sides; 100% means binding = to untreated wells; actives 0.11% (n = 190,000);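 active means GTP binding at least 20 percentage points away from the 100% baseline, in either direction, so actives lie on both sides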
HRas wt GTP bind – modulators of GTP binding to HRas wildtype, primary screen, biochemical, bead-based flow cytometry, multiplex | actives 0.14% (n = 190,000) | AID 759, 2007 | GST-Ras wt beads, Bodipy-FL-GTP binding; actives lie on both sides | GTP binding activity, % at 10 µM | GTPase HRas (Homo sapiens), P01112;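 active means GTP binding activity at least 20% away from the 100% baseline, either lowered as inhibitor or raised as activator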;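 further: 0% = unlabeled GTP competition control and 100% = no-compound control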
Target sequence (P01112 whole entry, looked up): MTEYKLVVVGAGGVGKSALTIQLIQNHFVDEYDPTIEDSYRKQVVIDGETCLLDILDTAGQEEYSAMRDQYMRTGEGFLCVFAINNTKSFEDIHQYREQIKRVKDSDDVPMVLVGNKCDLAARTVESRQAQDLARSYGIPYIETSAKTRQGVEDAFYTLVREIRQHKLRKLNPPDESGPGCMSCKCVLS
Cdc42 wt – modulators of GTP binding to wildtype Cdc42, primary screen, biochemical, multiplex bead flow cytometry, Bodipy-GTP; Cell division control protein 42 homolog (Homo sapiens), P60953; GST-Cdc42 beads; actives lie on both sides; percent activity (GTP binding), % at 10 µM; actives 0.2% (n = 190,000);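 active means percent activity GTP binding at least 20 points away from the 100% baseline, either down as inhibitor or up as activator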;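 further: median bead fluorescence of bound Bodipy-FL-GTP at 100 nM; 0% = excess unlabeled GTP control and 100% = no compound control; below 100% means less GTP binding so inhibitor and above means activator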
Target sequence (P60953 whole entry, looked up): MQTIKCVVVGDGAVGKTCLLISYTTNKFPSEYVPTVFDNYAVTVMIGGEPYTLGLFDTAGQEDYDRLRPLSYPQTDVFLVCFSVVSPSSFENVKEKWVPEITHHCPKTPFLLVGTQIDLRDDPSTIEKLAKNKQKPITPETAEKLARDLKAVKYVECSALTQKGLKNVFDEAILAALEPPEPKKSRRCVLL
* hit, by the source's call; [ ] = remark or other dose.

SMILES | Rab7 wt modul | Rac1 wt modul | Rab2A wt mod | Rac1 act GTP bind | HRas wt GTP bind | Cdc42 wt
CCOc1cccc(CN2CCN(CCc3ccccc3)C(CCO)C2)c1O (stereo unspecified) | 98.0 | 88.0 | 89.0 | 85.0 | 85.0 | 87.0
O=c1[nH]c(SCc2cccc(F)c2)nc2c1CCCC2 | 96.0 | 99.0 | 96.0 | 97.0 | 96.0 | 96.0
FC(F)(F)c1cccc(OCCN2CCN(Cc3ccccc3)CC2)c1 | 97.0 | 97.0 | 97.0 | 95.0 | 97.0 | 97.0
COc1ccc(/C=N/NC(=O)CN(Cc2ccccc2)S(=O)(=O)c2ccc3c(c2)OCCO3)cc1 | 92.0 | 89.0 | 88.0 | 94.0 | 91.0 | 95.0
Cc1cc(C)n2ncc(C(=O)O)c2n1 | 92.0 | 92.0 | 80.0 | 94.0 | 82.0 | 78.0*
COc1ccc(-c2cc(-c3ccc(O)cc3)nc(N)c2C#N)cc1OC | 83.0 | 69.0* | 79.0* | 85.0 | 81.0 | 81.0
N#CC(c1ccc(Cl)nn1)c1ccc(Cl)cc1Cl (stereo unspecified) | 105.0 | 121.0*[activator] | 108.0 | 99.0 | 108.0 | 112.0
O=c1c2ccccc2nc2c3ccccc3c(NCc3ccco3)nn12 | 88.0 | 77.0* | 66.0* | 81.0 | 68.0* | 67.0*
O=C(Nc1sc2c(c1C(=O)O)CCCCC2)c1ccccc1 | 89.0 | 80.0 | 81.0 | 77.0* | 82.0 | 78.0*
COc1ccc2nc(NNC(=O)c3cc(=O)c4ccccc4o3)sc2c1 | 99.0 | 90.0 | 87.0 | 84.0 | 90.0 | 86.0
O=C(O)CCC(=O)Nc1ccc(C(=O)OC2CCCCC2)cc1 | 96.0 | 97.0 | 99.0 | 99.0 | 99.0 | 97.0
CC1CCCCN1C(=O)CSc1nnc(CSc2ncccn2)n1C (stereo unspecified) | 98.0 | 101.0 | 101.0 | 99.0 | 104.0 | 103.0
Cn1c(=O)c2c(nc(N/N=C/c3ccco3)n2C)n(C)c1=O | 90.0 | 74.0* | 83.0 | 85.0 | 85.0 | 83.0
CN1CCN(NC(=O)c2cc([N+](=O)[O-])cc([N+](=O)[O-])c2)CC1 | 101.0 | 100.0 | 98.0 | 97.0 | 98.0 | 99.0
CC(=O)OCC(=O)Nc1ccccc1C | 91.0 | 98.0 | 96.0 | 96.0 | 94.0 | 99.0
COc1cccc(NC(=O)Nc2nccc(C)n2)c1 | 108.0 | 100.0 | 100.0 | 96.0 | 100.0 | 101.0
Cc1ccc(C(=O)c2ccccc2C(=O)O)c(O)c1 | 100.0 | 103.0 | 99.0 | 98.0 | 101.0 | 102.0
Cc1cc2nc(/C(C#N)=C/c3ccncc3)[nH]c2cc1C | 96.0 | 86.0 | 94.0 | 89.0 | 92.0 | 87.0
CCCS(=O)(=O)c1nnnn1-c1cccc(OC)c1 | 90.0 | 91.0 | 89.0 | 78.0* | 91.0 | 80.0
CCOC(=O)/C(C#N)=C/C1=C(N2CCCC2)CC(C)(CC)OC1 (stereo unspecified) | 100.0 | 102.0 | 102.0 | 97.0 | 99.0 | 101.0
CC(C)C(c1nnnn1Cc1cccs1)N1CCN(C(=O)c2ccco2)CC1 (stereo unspecified) | 102.0 | 101.0 | 97.0 | 97.0 | 100.0 | 99.0
O=C1OC(c2ccc(F)cc2)=C/C1=C\c1ccc([N+](=O)[O-])o1 | 124.0*[activator] | 113.0 | 118.0 | 103.0 | 112.0 | 115.0
Cc1cc(C)c(C)c(C(=O)c2ccccc2C(=O)O)c1C | 119.0 | 150.0*[activator] | 123.0*[activator] | 129.0*[activator] | 120.0*[activator] | 132.0*[activator]
O=C(O)C1CSC(CCc2ccccc2)N1 (stereo unspecified) | 111.0 | 123.0*[activator] | 110.0 | 112.0 | 109.0 | 114.0
O=C(O)CCSc1nc2ccccc2s1 | 95.0 | 100.0 | 98.0 | 95.0 | 97.0 | 99.0
SMILES | Rab7 wt modul | Rac1 wt modul | Rab2A wt mod | Rac1 act GTP bind | HRas wt GTP bind | Cdc42 wt
O=[N+]([O-])c1ccc(/C=N/N=C/c2ccc([N+](=O)[O-])o2)o1 | 91.0 | 95.0 | 91.0 | 90.0 | 91.0 | 92.0
Cc1ccc(/C(N)=N/OC(=O)CCC2CCCCC2)cc1 | 96.0 | 133.0*[activator] | 114.0 | 107.0 | 109.0 | 102.0
O=C(Cn1c(-c2cscn2)nc2ccccc21)Nc1cc(F)ccc1F | 105.0 | 121.0*[activator] | 107.0 | 102.0 | 106.0 | 115.0
COCCNC(=O)c1cnn2c(C(F)F)cc(-c3ccccc3)nc12 | 98.0 | 79.0* | 87.0 | 88.0 | 90.0 | 83.0
CCOc1ccc(C2=Nn3c(nnc3-c3ccco3)SC2)cc1 | 89.0 | 82.0 | 76.0* | 84.0 | 77.0* | 77.0*
CCO[C@H]1OC(C(=O)N2CCN(Cc3ccc4c(c3)OCO4)CC2)=C[C@@H](C)[C@@H]1CCCO | 102.0 | 97.0 | 99.0 | 97.0 | 98.0 | 95.0
Cc1ccccc1NC(=O)C1CCCN(S(=O)(=O)c2cccc3cccnc23)C1 (stereo unspecified) | 101.0 | 103.0 | 97.0 | 100.0 | 100.0 | 98.0
CC(C)C(OC(=O)/C=C/c1ccc2c(c1)OCO2)C(=O)NC(N)=O (stereo unspecified) | 93.0 | 100.0 | 95.0 | 96.0 | 97.0 | 94.0
O=C(NCCc1ccccc1)C1CCC(CNc2nc(=S)[nH]c3ccccc23)CC1 (stereo unspecified) | 102.0 | 96.0 | 98.0 | 95.0 | 96.0 | 93.0
COc1ccc(-c2cnc[nH]2)cc1 | 100.0 | 99.0 | 96.0 | 95.0 | 97.0 | 97.0
CCc1ccccc1NC(=O)N1C2CCCC1CC(NC(C)=O)C2 (stereo unspecified) | 95.0 | 139.0*[activator] | 108.0 | 107.0 | 104.0 | 126.0*[activator]
Cc1cccc2sc(NNC(=O)c3cc(=O)c4ccccc4o3)nc12 | 97.0 | 81.0 | 83.0 | 74.0* | 84.0 | 77.0*
CS(=O)(=O)Nc1ccccc1C(=O)O | 102.0 | 105.0 | 99.0 | 99.0 | 99.0 | 102.0
C=CCN1C(=O)/C(=C/C=C2/N(CC)c3ccc(S(=O)(=O)N(C)C)cc3N2CC)SC1=S | 96.0 | 81.0 | 86.0 | 84.0 | 79.0* | 83.0
COc1ccc(C(=O)Nc2cc(Cl)ccc2OC(=O)c2ccc(OC)cc2)cc1 | 97.0 | 96.0 | 96.0 | 96.0 | 98.0 | 96.0
N=C1/C(=C\c2ccc(SCc3ccco3)o2)C(=O)N=C2SC=NN12 | 88.0 | 76.0* | 77.0* | 81.0 | 74.0* | 72.0*

Bioassay records as filed in PubChem BioAssay.
